The record followed here is ChEMBL document CHEMBL1961873, “Compounds: GSK PKIS; Assays: Nanosyn kinase panel” (2012).

The target of assay [1] is Protein kinase C gamma type (Homo sapiens) (UniProt P05129). Particulars: at 1 µM.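 Further: each value is an averaged percent inhibition of the enzyme.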
Assay [2] deals with T1, Protein kinase C iota type (Homo sapiens) (UniProt P41743).
T1 sequence (whole entry): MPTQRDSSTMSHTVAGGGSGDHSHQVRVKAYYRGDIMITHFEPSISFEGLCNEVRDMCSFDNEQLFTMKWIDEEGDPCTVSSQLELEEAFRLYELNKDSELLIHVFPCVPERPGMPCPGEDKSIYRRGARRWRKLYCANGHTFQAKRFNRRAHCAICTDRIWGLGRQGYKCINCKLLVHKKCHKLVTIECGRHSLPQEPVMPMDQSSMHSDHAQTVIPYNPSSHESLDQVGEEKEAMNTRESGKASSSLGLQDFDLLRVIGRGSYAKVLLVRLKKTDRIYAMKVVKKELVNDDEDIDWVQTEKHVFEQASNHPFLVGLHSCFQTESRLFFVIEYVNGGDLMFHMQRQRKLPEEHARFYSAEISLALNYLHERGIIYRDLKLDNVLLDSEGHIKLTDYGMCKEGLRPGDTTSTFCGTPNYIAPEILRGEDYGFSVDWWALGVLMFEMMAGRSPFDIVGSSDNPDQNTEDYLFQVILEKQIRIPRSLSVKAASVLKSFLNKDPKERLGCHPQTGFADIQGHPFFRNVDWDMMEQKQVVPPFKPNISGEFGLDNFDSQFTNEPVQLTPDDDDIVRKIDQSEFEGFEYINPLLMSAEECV
Particulars: at 0.1 µM.

For assay [3], the target named is T1, Protein kinase C iota type (Homo sapiens). Particulars: at 1 µM.
The target of assay [4] is Protein kinase C theta type (Homo sapiens) (UniProt Q04759). To be noted: at 0.1 µM.
The target is the same in assay [5]. Particulars: at 1 µM.
Assay [6] concerns the target Protein kinase C beta type (Homo sapiens) (UniProt P05771). To be noted: at 0.1 µM.
The target is the same in assay [7]. Particulars: at 1 µM.
In assay [8] the target is T2, Serine/threonine-protein kinase D1 (Homo sapiens) (UniProt Q15139).
T2 sequence (whole entry): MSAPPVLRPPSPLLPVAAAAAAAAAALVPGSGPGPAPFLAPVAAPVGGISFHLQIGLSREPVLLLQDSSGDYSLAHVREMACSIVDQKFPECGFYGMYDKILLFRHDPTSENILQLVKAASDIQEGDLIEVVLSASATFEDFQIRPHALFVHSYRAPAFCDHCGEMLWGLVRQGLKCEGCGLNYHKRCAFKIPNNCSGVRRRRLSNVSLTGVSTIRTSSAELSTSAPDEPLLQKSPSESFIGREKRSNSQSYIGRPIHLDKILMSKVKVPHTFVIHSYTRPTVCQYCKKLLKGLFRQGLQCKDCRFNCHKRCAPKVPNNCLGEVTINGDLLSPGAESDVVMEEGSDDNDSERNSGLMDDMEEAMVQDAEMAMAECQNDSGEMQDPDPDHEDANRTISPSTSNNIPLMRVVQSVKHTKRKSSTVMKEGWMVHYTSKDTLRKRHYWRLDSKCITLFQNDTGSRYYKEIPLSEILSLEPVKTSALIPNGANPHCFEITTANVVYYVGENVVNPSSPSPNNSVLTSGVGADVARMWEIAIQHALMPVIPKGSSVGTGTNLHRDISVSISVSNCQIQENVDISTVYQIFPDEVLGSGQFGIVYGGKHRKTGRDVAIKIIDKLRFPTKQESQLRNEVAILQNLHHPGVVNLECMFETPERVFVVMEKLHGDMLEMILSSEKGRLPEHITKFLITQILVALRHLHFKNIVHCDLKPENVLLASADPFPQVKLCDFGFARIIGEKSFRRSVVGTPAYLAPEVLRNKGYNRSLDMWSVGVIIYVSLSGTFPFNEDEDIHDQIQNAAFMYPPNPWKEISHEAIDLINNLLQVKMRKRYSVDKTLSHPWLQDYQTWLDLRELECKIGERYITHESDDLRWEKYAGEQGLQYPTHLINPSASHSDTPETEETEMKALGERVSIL
To be noted: at 0.1 µM.

The target of assay [9] is T2, Serine/threonine-protein kinase D1 (Homo sapiens). Particulars: at 1 µM.
Assay [10] concerns the target T3, Serine/threonine-protein kinase D2 (Homo sapiens) (UniProt Q9BZL6).
T3 sequence (whole entry): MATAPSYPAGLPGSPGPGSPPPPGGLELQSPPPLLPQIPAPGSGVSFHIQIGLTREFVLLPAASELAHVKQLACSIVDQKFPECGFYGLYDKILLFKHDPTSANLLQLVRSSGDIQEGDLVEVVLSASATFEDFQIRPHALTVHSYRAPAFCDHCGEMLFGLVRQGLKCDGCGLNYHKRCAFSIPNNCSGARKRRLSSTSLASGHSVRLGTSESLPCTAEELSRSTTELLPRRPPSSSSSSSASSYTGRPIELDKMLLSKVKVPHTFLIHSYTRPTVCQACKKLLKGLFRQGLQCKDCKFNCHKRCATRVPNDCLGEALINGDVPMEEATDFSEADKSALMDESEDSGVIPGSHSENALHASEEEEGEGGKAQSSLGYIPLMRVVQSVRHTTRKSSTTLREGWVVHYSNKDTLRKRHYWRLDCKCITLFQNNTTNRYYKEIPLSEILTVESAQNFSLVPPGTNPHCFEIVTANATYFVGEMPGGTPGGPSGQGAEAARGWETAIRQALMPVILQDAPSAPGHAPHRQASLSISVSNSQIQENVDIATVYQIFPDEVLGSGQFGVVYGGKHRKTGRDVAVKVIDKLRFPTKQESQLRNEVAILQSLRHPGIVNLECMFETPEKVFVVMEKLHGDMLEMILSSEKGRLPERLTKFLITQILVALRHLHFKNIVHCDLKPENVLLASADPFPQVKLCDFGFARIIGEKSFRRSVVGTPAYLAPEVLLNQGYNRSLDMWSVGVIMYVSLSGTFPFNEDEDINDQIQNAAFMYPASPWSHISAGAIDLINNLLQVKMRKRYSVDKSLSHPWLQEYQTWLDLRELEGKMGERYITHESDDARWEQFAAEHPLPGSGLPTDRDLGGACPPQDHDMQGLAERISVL
To be noted: at 0.1 µM.

The target in assay [11] is T3, Serine/threonine-protein kinase D2 (Homo sapiens). To be noted: at 1 µM.
Assay [12] has as its target T4, Serine/threonine-protein kinase D3 (Homo sapiens) (UniProt O94806).
T4 sequence (whole entry): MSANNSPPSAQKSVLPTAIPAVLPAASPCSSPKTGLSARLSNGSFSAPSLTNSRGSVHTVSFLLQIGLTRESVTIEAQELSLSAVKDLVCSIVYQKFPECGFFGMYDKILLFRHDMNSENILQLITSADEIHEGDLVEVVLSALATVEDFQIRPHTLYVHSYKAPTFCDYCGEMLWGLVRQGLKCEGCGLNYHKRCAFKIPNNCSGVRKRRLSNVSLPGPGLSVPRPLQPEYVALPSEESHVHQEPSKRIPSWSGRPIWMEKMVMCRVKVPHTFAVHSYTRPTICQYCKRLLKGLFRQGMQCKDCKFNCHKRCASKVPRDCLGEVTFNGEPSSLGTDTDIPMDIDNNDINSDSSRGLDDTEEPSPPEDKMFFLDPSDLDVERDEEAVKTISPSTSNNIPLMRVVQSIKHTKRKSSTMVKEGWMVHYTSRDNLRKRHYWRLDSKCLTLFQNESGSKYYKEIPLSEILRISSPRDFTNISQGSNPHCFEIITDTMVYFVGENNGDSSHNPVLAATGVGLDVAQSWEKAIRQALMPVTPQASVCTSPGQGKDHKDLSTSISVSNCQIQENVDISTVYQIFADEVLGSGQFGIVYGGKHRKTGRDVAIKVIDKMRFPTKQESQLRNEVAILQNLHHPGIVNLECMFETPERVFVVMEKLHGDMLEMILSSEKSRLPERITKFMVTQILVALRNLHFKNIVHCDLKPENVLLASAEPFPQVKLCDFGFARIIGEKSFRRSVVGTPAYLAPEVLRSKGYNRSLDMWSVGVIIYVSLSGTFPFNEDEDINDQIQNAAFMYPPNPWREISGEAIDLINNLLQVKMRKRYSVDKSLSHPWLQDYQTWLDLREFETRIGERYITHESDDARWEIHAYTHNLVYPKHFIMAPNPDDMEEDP
Particulars: at 0.1 µM.

Assay [13] has as its target T4, Serine/threonine-protein kinase D3 (Homo sapiens). To be noted: at 1 µM.
For assay [14], the target named is T5, cGMP-dependent protein kinase 1 (Homo sapiens) (UniProt Q13976).
T5 sequence (whole entry): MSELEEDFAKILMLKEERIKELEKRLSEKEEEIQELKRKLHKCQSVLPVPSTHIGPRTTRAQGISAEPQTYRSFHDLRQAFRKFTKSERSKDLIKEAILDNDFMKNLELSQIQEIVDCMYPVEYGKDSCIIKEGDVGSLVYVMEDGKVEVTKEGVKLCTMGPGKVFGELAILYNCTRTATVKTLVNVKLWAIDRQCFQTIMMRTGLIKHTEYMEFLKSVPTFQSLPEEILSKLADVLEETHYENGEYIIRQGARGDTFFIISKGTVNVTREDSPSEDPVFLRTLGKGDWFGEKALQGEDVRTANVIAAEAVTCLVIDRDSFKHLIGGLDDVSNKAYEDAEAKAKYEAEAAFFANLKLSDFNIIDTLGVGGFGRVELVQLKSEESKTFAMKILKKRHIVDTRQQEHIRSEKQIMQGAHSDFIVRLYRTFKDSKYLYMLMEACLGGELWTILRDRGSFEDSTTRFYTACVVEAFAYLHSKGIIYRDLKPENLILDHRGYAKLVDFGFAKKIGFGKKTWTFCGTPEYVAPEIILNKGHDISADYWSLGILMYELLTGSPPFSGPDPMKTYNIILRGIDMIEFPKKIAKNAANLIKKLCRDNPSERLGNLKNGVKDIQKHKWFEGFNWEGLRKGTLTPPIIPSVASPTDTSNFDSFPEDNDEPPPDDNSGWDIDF
To be noted: at 0.1 µM.

Assay [15] addresses T5, cGMP-dependent protein kinase 1 (Homo sapiens). To be noted: at 1 µM.
Assay [16] has as its target T6, cGMP-dependent protein kinase 2 (Homo sapiens) (UniProt Q13237).
T6 sequence (whole entry): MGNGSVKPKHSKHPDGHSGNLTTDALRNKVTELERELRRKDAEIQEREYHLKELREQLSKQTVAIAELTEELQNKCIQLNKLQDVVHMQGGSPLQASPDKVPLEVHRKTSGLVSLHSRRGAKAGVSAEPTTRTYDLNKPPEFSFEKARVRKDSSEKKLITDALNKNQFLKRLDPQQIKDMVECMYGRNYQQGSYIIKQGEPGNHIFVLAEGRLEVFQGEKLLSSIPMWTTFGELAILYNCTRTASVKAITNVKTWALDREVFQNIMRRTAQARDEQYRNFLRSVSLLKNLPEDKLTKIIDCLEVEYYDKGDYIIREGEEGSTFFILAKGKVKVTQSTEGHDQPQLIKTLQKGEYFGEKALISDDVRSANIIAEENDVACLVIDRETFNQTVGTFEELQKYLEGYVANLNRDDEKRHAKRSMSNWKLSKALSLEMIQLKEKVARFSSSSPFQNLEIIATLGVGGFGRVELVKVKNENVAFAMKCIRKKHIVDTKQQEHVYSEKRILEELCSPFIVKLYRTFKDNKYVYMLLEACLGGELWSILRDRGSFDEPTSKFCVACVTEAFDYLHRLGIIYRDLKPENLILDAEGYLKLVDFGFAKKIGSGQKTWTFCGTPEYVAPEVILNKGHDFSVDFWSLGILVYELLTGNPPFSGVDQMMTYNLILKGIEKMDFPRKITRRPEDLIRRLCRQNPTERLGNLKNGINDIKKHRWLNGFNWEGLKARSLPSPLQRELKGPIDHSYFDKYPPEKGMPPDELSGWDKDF
To be noted: at 0.1 µM.

In assay [17] the target is T6, cGMP-dependent protein kinase 2 (Homo sapiens). To be noted: at 1 µM.
The target in assay [18] is T7, cAMP-dependent protein kinase catalytic subunit PRKX (Homo sapiens) (UniProt P51817).
T7 sequence (whole entry): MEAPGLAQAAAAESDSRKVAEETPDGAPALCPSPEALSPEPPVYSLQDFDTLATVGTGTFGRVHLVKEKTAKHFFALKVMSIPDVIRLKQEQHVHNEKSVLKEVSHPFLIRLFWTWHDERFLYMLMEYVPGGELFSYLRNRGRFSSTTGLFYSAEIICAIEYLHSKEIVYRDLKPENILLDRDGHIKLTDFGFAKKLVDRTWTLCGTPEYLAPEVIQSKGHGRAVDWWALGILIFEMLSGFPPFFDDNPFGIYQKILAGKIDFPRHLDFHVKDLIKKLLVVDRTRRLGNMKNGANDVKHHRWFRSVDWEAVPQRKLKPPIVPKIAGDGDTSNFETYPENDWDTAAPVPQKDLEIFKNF
To be noted: at 0.1 µM.

The target in assay [19] is T7, cAMP-dependent protein kinase catalytic subunit PRKX (Homo sapiens). Particulars: at 1 µM.
Assay [20] concerns the target Rho-associated protein kinase 1 (Homo sapiens) (UniProt Q13464). Particulars: at 0.1 µM.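 Further: values are mean percent inhibition of ROCK1.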

Protein kinase C theta type (Homo sapiens), sequence (Q04759 whole entry, looked up): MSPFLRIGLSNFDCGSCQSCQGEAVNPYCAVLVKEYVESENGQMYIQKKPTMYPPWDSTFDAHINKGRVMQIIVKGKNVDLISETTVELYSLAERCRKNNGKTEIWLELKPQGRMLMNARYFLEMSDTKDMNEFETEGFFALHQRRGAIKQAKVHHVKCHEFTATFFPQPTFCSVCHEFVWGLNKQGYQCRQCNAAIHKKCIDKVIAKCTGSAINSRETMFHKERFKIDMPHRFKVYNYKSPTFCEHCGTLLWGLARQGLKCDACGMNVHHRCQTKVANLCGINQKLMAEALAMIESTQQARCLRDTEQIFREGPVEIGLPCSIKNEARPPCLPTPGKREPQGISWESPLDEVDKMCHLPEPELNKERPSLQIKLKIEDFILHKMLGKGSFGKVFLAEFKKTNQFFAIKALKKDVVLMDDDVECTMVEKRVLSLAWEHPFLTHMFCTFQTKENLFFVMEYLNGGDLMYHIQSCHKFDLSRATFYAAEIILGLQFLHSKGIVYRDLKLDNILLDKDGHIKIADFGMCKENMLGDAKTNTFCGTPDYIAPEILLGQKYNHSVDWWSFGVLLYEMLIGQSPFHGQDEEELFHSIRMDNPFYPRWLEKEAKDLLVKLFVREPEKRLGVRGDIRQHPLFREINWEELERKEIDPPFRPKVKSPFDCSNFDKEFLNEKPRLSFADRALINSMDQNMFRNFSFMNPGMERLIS
Protein kinase C beta type (Homo sapiens), sequence (P05771 2-671 limits assumed): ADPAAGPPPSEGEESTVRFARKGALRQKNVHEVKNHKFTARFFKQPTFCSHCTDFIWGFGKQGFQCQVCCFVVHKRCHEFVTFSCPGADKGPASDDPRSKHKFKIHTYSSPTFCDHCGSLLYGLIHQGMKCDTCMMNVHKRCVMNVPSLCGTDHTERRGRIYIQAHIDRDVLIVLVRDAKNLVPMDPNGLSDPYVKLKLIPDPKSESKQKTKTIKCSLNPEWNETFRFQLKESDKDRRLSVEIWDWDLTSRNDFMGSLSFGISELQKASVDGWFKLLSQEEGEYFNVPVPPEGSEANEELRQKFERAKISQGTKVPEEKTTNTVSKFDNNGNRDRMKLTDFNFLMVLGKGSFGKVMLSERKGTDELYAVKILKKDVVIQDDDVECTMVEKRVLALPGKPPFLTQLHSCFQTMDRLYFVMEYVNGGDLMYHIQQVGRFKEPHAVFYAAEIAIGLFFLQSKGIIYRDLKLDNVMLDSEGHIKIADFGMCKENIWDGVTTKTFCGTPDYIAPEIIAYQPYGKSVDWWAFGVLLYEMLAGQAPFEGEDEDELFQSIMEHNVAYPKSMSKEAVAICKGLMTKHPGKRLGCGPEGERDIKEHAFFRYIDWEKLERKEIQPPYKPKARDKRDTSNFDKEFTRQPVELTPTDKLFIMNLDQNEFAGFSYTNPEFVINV
Rho-associated protein kinase 1 (Homo sapiens), sequence (Q13464 2-1354 limits assumed): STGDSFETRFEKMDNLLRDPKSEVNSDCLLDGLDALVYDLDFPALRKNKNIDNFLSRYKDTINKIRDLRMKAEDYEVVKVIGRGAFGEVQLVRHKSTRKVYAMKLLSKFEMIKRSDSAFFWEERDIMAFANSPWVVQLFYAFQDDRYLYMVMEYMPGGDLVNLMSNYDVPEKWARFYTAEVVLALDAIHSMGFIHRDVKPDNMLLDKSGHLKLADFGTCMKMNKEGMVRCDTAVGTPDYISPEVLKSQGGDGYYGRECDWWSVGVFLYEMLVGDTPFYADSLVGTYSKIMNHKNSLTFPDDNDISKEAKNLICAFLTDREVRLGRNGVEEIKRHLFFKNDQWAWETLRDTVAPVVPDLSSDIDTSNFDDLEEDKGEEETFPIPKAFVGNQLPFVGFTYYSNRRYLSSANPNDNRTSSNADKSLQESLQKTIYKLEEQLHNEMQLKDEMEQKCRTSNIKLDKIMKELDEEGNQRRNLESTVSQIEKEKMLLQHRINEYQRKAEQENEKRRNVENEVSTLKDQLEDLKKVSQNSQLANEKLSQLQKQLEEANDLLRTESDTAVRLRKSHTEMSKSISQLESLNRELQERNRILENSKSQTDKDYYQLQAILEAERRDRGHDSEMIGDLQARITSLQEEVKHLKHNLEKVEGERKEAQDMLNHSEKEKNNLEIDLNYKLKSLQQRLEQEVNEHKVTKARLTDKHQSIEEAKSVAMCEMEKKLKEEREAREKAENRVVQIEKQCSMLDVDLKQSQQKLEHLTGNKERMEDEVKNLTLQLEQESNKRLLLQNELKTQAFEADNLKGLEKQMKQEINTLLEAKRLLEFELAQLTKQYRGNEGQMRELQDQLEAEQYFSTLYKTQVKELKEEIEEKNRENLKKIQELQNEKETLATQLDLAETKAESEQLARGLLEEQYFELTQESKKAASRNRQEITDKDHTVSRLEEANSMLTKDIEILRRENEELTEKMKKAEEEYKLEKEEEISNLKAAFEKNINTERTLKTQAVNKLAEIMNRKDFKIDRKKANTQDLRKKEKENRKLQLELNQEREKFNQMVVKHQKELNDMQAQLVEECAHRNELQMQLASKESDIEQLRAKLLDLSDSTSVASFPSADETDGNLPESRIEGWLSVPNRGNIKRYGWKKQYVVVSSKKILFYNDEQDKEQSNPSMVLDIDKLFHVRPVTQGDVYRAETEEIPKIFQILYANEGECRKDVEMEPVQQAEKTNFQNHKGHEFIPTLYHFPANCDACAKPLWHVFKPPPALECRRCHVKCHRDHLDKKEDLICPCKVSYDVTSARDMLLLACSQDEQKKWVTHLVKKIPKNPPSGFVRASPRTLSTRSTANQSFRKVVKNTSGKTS

On to `Cc1ccc(NC(=O)c2ccoc2)cc1-c1ccc(C(=O)NCC2CC2)cc1`, for which the inhibition was -0.41% in assay [1]; 1.53% in assay [2]; -0.02% in assay [3]; 0.79% in [4]; 0.76% in [5]; -0.21% in assay [6]. In addition, the inhibition in assay [7] was 0.92%; in assay [8], 3.2%; in assay [9] it was 2.32%; in [10], 2.39%; in [11], 3.55%; in [12], 2.92%. Besides, the inhibition stood at 2.95% in assay [13]; 0.89% in [14]; 1.09% in [15]; 1.21% in assay [16]; 1.02% in [17]; 1.5% in assay [18]. Besides, the figures for the inhibition in assay [19] and in [20] were 0.55% and 0%, respectively.

In the case of `CN(c1ccc(NC(=O)Nc2c(Cl)cccc2Cl)cc1)c1ccnc(Nc2cccc(CS(C)(=O)=O)c2)n1`, the inhibition worked out at 6.65% in [1]; 1.27% in assay [2]; 1.5% in assay [3]; 2.22% in [4]; 3.24% in assay [5]; 0.41% in assay [6]. In addition, the inhibition was determined as 3.24% in assay [7]; 2.4% in assay [8]; 1.18% in [9]; 0.57% in assay [10]; 2% in assay [11]; 1.3% in [12]. Besides, the inhibition was 0.38% in assay [13]; 3.11% in assay [14]; 3.77% in [15]; 1.9% in [16]; 3.22% in assay [17]; 1.96% in assay [18]. Moreover, the results for the inhibition in [19] and in assay [20] were 3.64% and 0.85%, respectively.
